Screening results from PubChem.
Vaccinia mCherry = vaccinia inhibition (mCherry reporter). Vaccinia virus mCherry reporter infection, fluorescence. Potency, µM (top dose mostly 36.5 µM), for inactives: at the top dose activity change, negative = inhibition, actives largely listed as inhibitors. 310,000 tested, 0.63% active; calls by dose curve; tested in A549 cells; note: potency is the fitted concentration of half-maximal effect; nearly all actives have a fitted effect of over 35% in size
VACV Venus inh = vaccinia inhibition (Venus reporter). Vaccinia virus Venus reporter expression, fluorescence. Potency, µM (titrated, usually from 36.5 µM), inactives show top-dose activity change, negative = inhibition, hits mostly inhibitors. 330,000 tested, 0.46% active; calls by dose curve; tested in A549 cells; note: potency is the fitted concentration of half-maximal effect; nearly all actives have a fitted effect of over 30% in size
HCMV antiviral = blocks human cytomegalovirus replication | 410,000 tested, 4.5% active | activity change, negative = inhibition, % at 57.5 µM | HFF cells, HCMV-luciferase reporter, 72 h; stronger effect = lower value; in the data active = activity change below about -60%; inconclusive = no clear call, values can overlap the other calls; inactive = above about -39%
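Steps: HFFs plated, 16 h 37C; compounds added; HCMV-luciferase added to MOI 1 PFU/cell; 72 h 37C; OneGlo reagent, 5 min room temperature; luminescence read, normalized to controls.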
HCV inhibitor = inhibitors of hepatitis C virus infection | Huh7.5.1 HCVcc-Cre infection, luciferase reporter, 44 h | Potency, µM (titrated, usually from 41.8 µM), inactives show at the top dose activity change, negative = inhibition, actives largely listed as inhibitors | 340,000 tested, 3.4% active | AID 651820; active = well fitted inhibition curve with a large enough effect; inconclusive = small, poorly fitted or top-dose-only effect, or another doubt; inactive = no such curve, though single readings can be large or run the other way; note: potency is the fitted concentration of half-maximal effect
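Infectious HCVcc-Cre (~0.5 moi) was added to cells just after compound, with cells seeded 4 h earlier at 1,000 per well. Luciferase activity after 44 h culture reported infection; substrate was incubated 15 min at room temperature before reading.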
FMDV antiviral = foot and mouth disease virus antiviral activity | FMDV antiviral cell-based qHTS | Potency, µM (doses to about 57.9 µM), for inactives: at the highest dose activity change, negative = inhibition, most hits filed as inhibitors | 410,000 tested, 1.2% active | AID 1159524; calls by dose curve; tested in HEK293T cells; note: read-out not given here; potency is the fitted concentration of half-maximal effect; nearly all actives have a fitted effect of over 45% in size
* hit, by the source's call; i = inactive; ? = inconclusive; nt = no result shown; ! = a repeat was not active; [ ] = another dose, or the depositor's remark. Sampled rows, rich in hits. Any-hit rate of the full collection: about 7.3%. % is set by controls: 0 for no effect and ±100 for the full control effect.

SMILES | Vaccinia mCherry | VACV Venus inh | HCMV antiviral | HCV inhibitor | FMDV antiviral
C=CCN=c1scc(-c2ccccc2)n1/N=C/c1ccccn1 | 2.24µM* | 12.7% | -99.3* | 14.1µM* | 9.7%
O=C(NCCc1ccc(Cl)cc1)C1CCN(S(=O)(=O)c2ccc(Br)s2)CC1 | -28.3% | -22.0% | -38.1 | 10µM* | -16.0%
CSc1nc2c(=O)[nH]cnc2s1 | nt | nt | -9.0 | nt | nt
COc1cccc(NC(=O)CSc2nnc(-c3cc(C)n(-c4ccccc4)c3C)o2)c1 | -27.9% | -17.4% | nt | -27.1% | 12.6µM*
COc1cc(OC)c(N(C)S(=O)(=O)c2cccc(C(=O)OCC(=O)c3c[nH]c4ccccc34)c2)cc1Cl | -25.1% | -24.8% | ? | ? | 8.91µM*
O=C1N(Cc2cccc(C(F)(F)F)c2)c2ccccc2S(=O)(=O)N1c1cccc(Cl)c1 | 15.0% | 9.4% | -18.8 | nt | -24.3%
Cc1ccc(NC(=O)CCCc2ccccc2)nc1 | i | -10.8% | 4.1 | 9.5% | 16.7%
Cc1c(N=C2C=CC(=O)c3ccccc32)c(=O)n(-c2ccccc2)n1C | ? | ? | -11.2 | -4.2% | 35.5µM*
C=CC(=O)Nc1cccc(N(C)c2ccnc(Nc3ccc(N4CCN(C)CC4)cc3)n2)c1 | ? | 4.47µM* | nt | ? | ?
CN(C)c1ncc2nc(-c3ccc(F)cc3)c(=O)n(C)c2n1 | nt | nt | nt | nt | 34.4%
COc1ccc(Sc2nnc(-c3ccccc3)cc2C#N)cc1 | nt | ? | -10.1 | 2.1% | 0.0%
COc1ccc(NC(=O)C(C2CC2)n2c(=O)c(-c3cc4ccccc4[nH]3)nc3ccccc32)cc1 (centres undefined) | ? | ? | -96.7* | nt | -18.8%
CCn1nc(C)cc1C(=O)Sc1ccc(Cl)cc1Cl | -22.4%[7.34 µM] | -17.0%[7.34 µM] | -107.9* | 3.5% | ?
N#Cc1cc(NC(=O)c2ccc(Cl)cc2)ccc1Sc1ccccc1 | ? | ? | -82.9* | nt | -11.0%
CC(=O)c1ccc(OCC(=O)c2cc(C)n(-c3ccc4c(c3)OCO4)c2C)cc1 | -22.6% | -15.5% | -39.9 | 12.6µM* | ?
Cc1ccc(N(C)S(=O)(=O)c2cccc(C(=O)Nc3ccc(N4CCOCC4)cc3)c2)cc1 | nt | nt | ? | 6.31µM* | 25.1µM*
CN(C)c1ccc(NC(=O)/C=C/c2c(Cl)cccc2Cl)cc1 | 28.2µM* | 6.3% | ? | ? | 22.0%
COc1cc(/C=N\Nc2nncn2N)ccc1OC(C)=O | 15.8µM* | 20µM* | -7.9 | 22.3% | 6.7%
CCn1c(=O)c(C(=O)Nc2ccccn2)c(O)c2ccccc21 | -16.7% | 5.5% | 25.4 | 15.3% | -6.3%
O=C(Nc1ccc2ccccc2c1)C(C1CC1)n1c(=O)c(-c2cc3ccccc3[nH]2)nc2ccccc21 (centres undefined) | ? | -28.4% | 3.4 | nt | -19.2%
O=C(CCN1CCCCO1)N1CCCC(Nc2cccc(F)c2)C1 (centres undefined) | i | 4.2% | 61.6 | 12.6% | -5.9%
O=S(Cc1ccc(Cl)cc1)c1ccccc1 (centres undefined) | i | -19.6% | -22.4 | 6.4% | 40.1%
C=CCn1c(-c2ccc(OC)c(OC)c2)cs/c1=N\c1ccccn1 | i | -11.1% | 30.5 | -26.4% | ?
CCCCCCCOc1ccc(OC(=O)c2ccncc2)cc1 | 20.6% | 39.0% | -64.3* | ? | nt
O=C(NCc1ccncc1)C1CCN(S(=O)(=O)c2ccc(Cl)c(C(F)(F)F)c2)CC1 | -22.5% | -20.8% | -36.1 | 44.0% | -16.8%
SMILES | Vaccinia mCherry | VACV Venus inh | HCMV antiviral | HCV inhibitor | FMDV antiviral
CCOc1ccc(OCCCC(=O)Nc2cc(S(=O)(=O)N3CCOCC3)ccc2N2CCOCC2)cc1 | nt | nt | -90.3* | ? | -11.8%
Cc1nn(C)c(C)c1N1C(=O)c2cccc3c(N)ccc(c23)C1=O | -15.8% | 156.1% | 3.9 | -13.0% | -16.7%
Nc1nc(Cl)c(C=O)c(N2CCCCC2)n1 | -6.6% | -0.4% | ? | 10µM* | -17.4%
COc1ccc(NC(=O)c2cccc(N3CCCS3(=O)=O)c2)cc1OC | -0.3% | 3.0% | 36.2 | nt | 2.8%
CCn1c(=O)c(C(=O)Nc2ccc(C)cc2C)c(O)c2ccccc21 | i | -8.0% | nt | 10µM* | 17.8%
CNC(=O)C[C@@H]1C(=O)N(C2CCCCC2)CC1(C)C | i | -3.1% | -6.9 | nt | 3.7%
CCOC(=O)c1c(C)c2c(=O)[nH]cnc2n1-c1ccccc1 | nt | nt | -62.1* | -29.8% | -26.6%
Cn1c(=O)c2c(c3ccccc31)OC(=O)CC2c1cccc(F)c1 (centres undefined) | -16.1% | -11.4% | 11.8 | nt | -6.2%
C=CCN=c1scc(-c2ccc(F)cc2)n1/N=C/c1ccccn1 | -21.2% | -6.2% | -85.3* | ? | -0.4%
